The record followed here is PubChem BioAssay AID777 (Sanford-Burnham Center for Chemical Genomics, 2007).

The campaign covered roughly 96,000 compounds. About 19,000 (20%) were called active. Only a sample is shown. Values without a mark were called inactive.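 How the source made its calls: active means blocking of liver enzyme CYP2C9 beyond about 50% at 5 µM (limit read from the data); inactive means the rest.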

A word on the inhibition: it is the drop in the measured response relative to a control, in per cent.

The target of this assay is Cytochrome P450 2C9 (Homo sapiens) (UniProt P11712). In words: blockers of cytochrome P450 2C9 activity – biochemical, luminescence, ADME assay, primary screen (AID 777). As to conditions: CYP2C9 Supersomes, luciferin-H conversion, at 5 µM, stronger effect = higher value.
Sequence of Cytochrome P450 2C9 (Homo sapiens) (P11712 whole entry, looked up): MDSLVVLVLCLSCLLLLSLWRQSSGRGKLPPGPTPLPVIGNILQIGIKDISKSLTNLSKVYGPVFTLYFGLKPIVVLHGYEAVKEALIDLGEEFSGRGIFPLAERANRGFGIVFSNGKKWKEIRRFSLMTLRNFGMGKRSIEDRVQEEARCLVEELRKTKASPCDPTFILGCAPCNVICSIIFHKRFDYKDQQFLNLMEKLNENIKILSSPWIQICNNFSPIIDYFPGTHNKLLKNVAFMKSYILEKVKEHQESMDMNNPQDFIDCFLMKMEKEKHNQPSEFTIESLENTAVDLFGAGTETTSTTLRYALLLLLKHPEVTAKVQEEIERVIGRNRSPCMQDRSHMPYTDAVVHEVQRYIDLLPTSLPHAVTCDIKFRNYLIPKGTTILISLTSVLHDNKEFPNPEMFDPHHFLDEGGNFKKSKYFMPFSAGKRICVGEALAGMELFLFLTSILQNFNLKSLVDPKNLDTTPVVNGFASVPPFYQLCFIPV
As to `CCOc1ccc(Cn2c(SCCCCC#N)nc3c2c(=O)n(C)c(=O)n3C)cc1OCC`, the inhibition was 31.1%.
With `O=C(CSc1nc2ccccc2o1)N1CCN(c2ccc(Cl)cc2)CC1` the figure was -11.9%; with `Nc1c(-c2ccc(F)cc2)cnc2ncnn12`, -25.1%.
In the case of `Fc1ccccc1C(c1nnnn1Cc1ccc2c(c1)OCO2)N1CCN(Cc2ccccc2)CC1` (stereo not drawn), the inhibition was 45.6%.
For the compound `CCNC(=O)c1sccc1-n1cccc1`, the inhibition was 16.1%.
The figure for `COc1ccc(CC(=O)Nc2sc(Cc3ccccc3)c(C)c2C(N)=O)cc1` is 20.4%; for `Cc1ccc(C2=NN(C)c3nc4ccccc4n3C2)cc1` it is 6.9%; for `O=C(Cc1ccc(-n2c(=O)c3sccc3n(Cc3ccc(F)cc3)c2=O)cc1)NCc1ccco1` it is 69.5% (active).
With `Cc1ccnc(N2CCN(C(=O)CSc3nc4ccccc4nc3N3CCCCC3)CC2)c1`, the inhibition is 98.5% (active).
Turning to `Cc1nnc2sc(-c3ccco3)nn12`, the inhibition is -2.2%.
The figure for `COc1ccc(C(=O)Nc2ccc3c(c2)OCO3)cc1OC` is 1.7%; for `COC(=O)C(C)n1cnc2c(nnn2-c2cccc(Cl)c2)c1=O` (stereo not drawn) it is 1.7%.
With `O=C(Nc1ccc(Sc2ccc(Br)cc2)cc1)c1ccco1`, the inhibition is 3.3%.
With `COc1ccccc1OCCOc1ccc(/C=N/n2cnnc2)cc1` the figure was 44.5%; with `C=CCNC(=O)c1cc2nc(C3CC3)cc(C(F)F)n2n1`, 40%.
Turning to `O=C(NC(=O)c1ccccc1)NC(=O)c1ccccc1`, the inhibition was 12.8%.
In the case of `C1=C(CCNc2ncnc3c2cnn3-c2ccccc2)CCCC1`, the inhibition was 62% (active).
The figure for `Clc1ccc(C2CC(c3cccs3)n3ncnc3N2)cc1Cl` (stereo not drawn) is 53.2% (active); for `CC(C)NC(=O)C(=O)NCCN1CCN(S(=O)(=O)c2ccc(Cl)cc2)CC1` it is 20.7%; for `O=C(Nc1ccc(S(=O)(=O)N2CCCC2)cc1Cl)C1=COCCO1` it is 19.8%.
For the compound `COc1ccc(C2C3=C(OC(C)=O)c4ccccc4C3=Nc3c2c(=O)n(C)c(=O)n3C)cc1` (stereo not drawn), the inhibition was 7.6%.
Consider `O=C(CSc1nnc(-c2ccoc2)o1)N1CCOCC1`, for which the inhibition is -12.9%.
As to `O=C1c2ccccc2-c2ncnc3c(N4CCOCC4)cc(N4CCOCC4)c1c23`, the inhibition was 51.5% (active).
Consider `CCCCOc1ccc(CSC(=N)N)cc1[N+](=O)[O-]`, for which the inhibition is 20%.
With `COc1cc2cc(CN(CCN3CCCC3)C(=O)Nc3ccccc3Cl)c(=O)[nH]c2cc1OC` the figure was 15%.
Regarding `Cc1noc(C)c1CSc1nc2cc(S(=O)(=O)N3CCOCC3)ccc2o1`, the inhibition was 54% (active).
For the compound `O=C(NCc1ccco1)C1CCCN(S(=O)(=O)c2cccc3nonc23)C1` (stereo not drawn), the inhibition was 2.8%.
For the compound `CC(C)=C1SC(N2CCN(c3cccc(C)c3)CC2)=NC1=O`, the inhibition is -36.8%.
For the compound `Nc1c(-c2ccc(F)cc2)cnn1C1CCS(=O)(=O)C1` (stereo not drawn), the inhibition was -14.9%.
As to `CNC(=O)CN1C(=O)c2ccccc2S1(=O)=O`, the inhibition is -5.9%.
With `CC(=O)c1cccc(NC(=O)N2CCCC2C(=O)NCCc2ccccc2)c1` (stereo not drawn) the figure was -8.8%; with `Cc1cc(C(=O)Nc2ccccc2N2CCOCC2)c2ccccc2n1`, 58.2% (active); with `COC(=O)c1ccc(OCC(=O)NC(C)(C)C)cc1`, 14.1%.
Consider `COCCCNC(=O)CN1CCN(Cc2ccccc2Cl)C1=O`, for which the inhibition is -16.9%.
The figure for `Cc1ccc(OCC(O)CN2CCN(CC(O)COc3ccc(C)cc3Cl)CC2)c(Cl)c1` (stereo not drawn) is -10.1%; for `N#C/C(=C/c1ccc(Cl)cc1)NC(=O)c1ccccc1` it is 40.8%.
Regarding `CCOc1ccc(CCNC(=O)C(CC)n2nc(C)n3c(cc4sccc43)c2=O)cc1OCC` (stereo not drawn), the inhibition was 51.6% (active).
The figure for `COc1cccc(-c2nc(S(=O)(=O)c3ccccc3)c(N3CCOCC3)o2)c1` is 27.5%.
Take `Cc1csc2ncc(C(=O)N(Cc3ccccc3)c3ccccn3)c(=O)n12`: the inhibition is 6.4%.
As for `CCOc1ccc(C(CCc2ccccc2)NC(=O)c2ccc(OC)c(OC)c2)cc1OCC` (stereo not drawn), the inhibition is 76.1% (active).
With `CC(C)C(NC(=O)c1cccc(S(=O)(=O)N2CCOCC2)c1)C(=O)NCCc1ccccn1` (stereo not drawn) the figure was -17.7%.
The figure for `O=C(NCc1ccccn1)c1cnc2sccn2c1=O` is -4%; for `Cc1nn(Cc2ccc(F)cc2)c(C)c1NC(=O)c1noc2c1CCc1ccccc1-2` it is -1.9%.
With `O=C(CC(NS(=O)(=O)c1ccc(Cl)cc1)c1ccco1)NC1CCCC1` (stereo not drawn) the figure was 18.5%; with `Cc1cc(C)c2cc(CN(Cc3cccs3)Cc3nnnn3CC3CCCO3)c(=O)[nH]c2c1` (stereo not drawn), 75.5% (active); with `COc1ccc(C2CC(=O)Nc3sc(=N)c4c(N)c(C#N)c(N)nc4c32)cc1OC` (stereo not drawn), 41.6%.
On to `Cc1ccccc1OCc1nnc(SCC(=O)N2c3ccccc3Sc3ccc(Cl)cc32)o1`, for which the inhibition is 57.3% (active).
With `O=C(NC1CC1)c1ccc2c(c1)NC(=O)c1ccccc1S2` the figure was 11.1%.
With `CCOC(=O)c1sc(NC(=O)c2cc(S(=O)(=O)N3CCOCC3)ccc2C)nc1C` the figure was 71% (active); with `Cc1cc(S(=O)(=O)NC2CCCCC2)ccc1OCC(=O)NCc1cccnc1`, 81.1% (active); with `CN1CCCc2cc(C#N)c(=O)[nH]c21`, 45.5%.
The figure for `O=C(/C=C/Nc1ccccc1)c1cnc(-c2ccccc2)s1` is 12.6%.
With `C=CCNC(=O)c1ccc(C)c(Br)c1`, the inhibition is -17.9%.
As to `O=C1CSC2=NCN(c3ccccc3)CN12`, the inhibition is 26.1%.
For the compound `CC(C)Oc1ccc(C(=O)Nc2cc(=O)n(C)c(=O)n2C)cc1`, the inhibition was 10.6%.
The figure for `Cn1cccc1C1(C(F)(F)F)NCCNC1=O` (stereo not drawn) is 72% (active).
As for `Cc1occc1C(=O)N1CCCc2ccccc21`, the inhibition was -1.8%.
`CCOC(=O)c1cnc(SCc2nc(N)nc(Nc3ccc(OC)cc3)n2)nc1N`: the inhibition is 40.5%.
For the compound `Cc1ccc(-n2c(SCC(=O)Nc3ccc4c(c3)OCO4)nnc2-c2ccoc2C)cc1`, the inhibition was -13.4%.
`COC(=O)c1ccc(CN(c2ccccc2OC)S(=O)(=O)c2cccs2)o1`: the inhibition was 94.6% (active).
The figure for `O=C1/C(=C\Nc2ccccc2)CCN1c1ncccn1` is 3.1%; for `COc1ccc2ccccc2c1CNCc1ccccn1` it is -4.5%.
Turning to `Cc1noc(/C=C/N(C)C)c1S(=O)(=O)N1CCCC(C(=O)NCc2ccco2)C1` (stereo not drawn), the inhibition was 48.9%.
With `O=C(CCOc1ccccc1)NCc1ccccc1` the figure was 6.9%.
Consider `Cc1ccc(-c2csc(NC(=O)c3cccs3)n2)cc1`, for which the inhibition is 3.3%.
The figure for `CCN(CC)S(=O)(=O)c1ccc2nc(CSc3nnnn3-c3ccc(O)cc3)[nH]c2c1` is 97.3% (active).
Consider `O=C(CSc1nnc(-c2cccs2)n1-c1ccccc1)NCc1ccco1`, for which the inhibition is 70.7% (active).
With `COc1ccc(-c2noc(COc3ccc(Cl)c(C)c3)n2)cc1` the figure was 11.2%; with `C/C(=C(\C#N)C(=O)NCCCN1CCOCC1)N(C)C`, -16.4%; with `CCCOc1ccc(-c2nc(N)n[nH]2)cc1`, 3.7%.
The figure for `CCOC(=O)C1CCN(C(=O)CSc2cc(=O)n(C)c3ccccc23)CC1` is 18.3%; for `CCOc1ccc(OCC)c(NC(=O)C2CCN(S(=O)(=O)c3c(C)noc3C)CC2)c1` it is 48.4%.
With `CC(C)C1C2=C(CC(C)(C)CC2=O)ON1c1ccccc1` (stereo not drawn), the inhibition was 28.7%.
Regarding `Cc1ccsc1CNn1cnnc1SCc1ccccc1F`, the inhibition was 13.9%.
With `CCOc1ccccc1C1CC(c2ccccc2)Nc2nc(N)nn21` (stereo not drawn) the figure was 12.8%; with `Cc1ccc(OCCCC(=O)N2CCOCC2)c(C)c1`, 4%; with `O=C(O)[C@@H]1CCCN1c1ncnc2sc3c(c12)CCC3`, 4.9%.
The figure for `O=C1c2ccccc2C(=O)N1CCc1nn[nH]n1` is 0.5%; for `Cc1ccc(C2CC(c3cccc(C)c3)n3nc(N)nc3N2)cc1` (stereo not drawn) it is 11.1%.
With `CCCCc1c(O)nc2n(c1=O)CCS2`, the inhibition is -21.9%.
The figure for `O=C(Nc1ccccc1)c1ccc2c(c1)OCO2` is 9.7%; for `Cc1ccnc(SCCn2c(Br)nc3c2c(=O)[nH]c(=O)n3C)n1` it is -6.9%.
The figure for `C/C(=C\C(=O)c1ccc(Br)cc1)N1CCCCC1` is 2.1%; for `CC12CCC(C(=O)N(CCC#N)CCC#N)(CC1=O)C2(C)C` (stereo not drawn) it is -10.7%; for `Cc1ccc(S(=O)(=O)/N=C(\CN2CCOCC2)N2CCOCC2)cc1` it is 7.1%.
With `COCCCNC(=O)c1ccc2c(c1)ncn2-c1ccccc1OC` the figure was -38.2%; with `O=C(Nc1ccc(Cl)cc1)N1CCc2[nH]c3ccccc3c2C1`, 14.2%; with `CCC(=O)OCc1c(C(F)(F)F)nn(C)c1Oc1cccc(C(F)(F)F)c1`, 34%.
Regarding `Clc1ccc(COn2c(-c3ccc(Cl)cc3Cl)nc3ncccc32)cc1`, the inhibition was 97.1% (active).
Regarding `Cc1cc(C)cc(NS(=O)(=O)c2ccc(Oc3ncc(C(F)(F)F)cc3Cl)cc2)c1`, the inhibition was 47.2%.
Regarding `Cc1nc2c(-c3ccccc3)c(C)[nH]n2c(=O)c1Cl`, the inhibition was 43.9%.
Take `CCOc1ccccc1C1NC(=O)NC(C)=C1C(=O)OCc1ccco1` (stereo not drawn): the inhibition was 75.3% (active).
As for `CCOc1ccc(OCC)c(-c2c(=O)n(OCc3ccc(Cl)cc3)c3ccccc3[n+]2[O-])c1`, the inhibition is 49.9%.
With `CCn1c(C)nc2cc(C(=O)NNS(=O)(=O)c3ccc(C)cc3C)ccc21` the figure was -5.3%.
`O=c1[nH]c(=O)n(Cc2ccco2)c2c1C(C(F)(F)F)(C(F)(F)F)N=C(c1ccco1)N2`: the inhibition is 1.8%.
Consider `CCN(CC)CCNC(=O)C1c2ccccc2C(=O)N(C)C1c1cn(C)c2ccccc12` (stereo not drawn), for which the inhibition was 1.7%.
`COC(=O)c1ccc(NC(=O)CSc2nnc(CNc3ccc(OC)cc3)n2C)cc1`: the inhibition was 34%.
On to `COc1ccc(NC(=O)Nc2ccc3nsnc3c2)cc1`, for which the inhibition is 23.7%.
